PINK1 modulator: PINK1 expression modulation. 0.2% of 410,000 active. Potency, µM (top dose mostly 76.6 µM), for the others: at the top dose activation (PINK1 increase), hits mostly activators. PINK1 immunofluorescence, high-content cytometry, 24 h; active means well fitted activation curve with a large enough effect; inconclusive means small, poorly fitted or top-dose-only effect; cell line not stated here; further: % of control where 0% means no effect; nearly all actives have a fitted effect of over 65% in size
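PINK1 protein level read as immunofluorescence by microplate cytometer in a fixed, stained stable cell line after 24 h exposure to five compound concentrations, with CCCP as control.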
MCF10A rerep: inducers of DNA re-replication in MCF 10A breast cells | MCF 10A DNA re-replication, Hoechst nuclear intensity, 48 h | Potency, µM (titrated, usually from 46.1 µM), for inactives: at the top dose activity, positive = re-replication, hits mostly activators | 2.9% of 350,000 active; further: % of control where 0% means no effect; nearly all actives have a fitted effect of over 50% in size
KB-3-1 cytotox: KB-3-1 parental cell cytotoxicity | Potency, µM (titrated, usually from 46.1 µM), most hits filed as cytotoxic | KB-3-1 viability, CellTiter-Glo ATP luminescence, 72 h | 1.4% of 400,000 active; further: on the % scale 0 is the no-effect control and ±100 the full control effect; nearly all actives have a fitted effect of over 60% in size
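Cells are dispensed, compounds pinned in, plates held at 37 °C for 72 h, then CellTiter-Glo is added and luminescence read after 10 minutes. Cell line: parental KB-3-1 in phenol-red-free DMEM, 10% FBS.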
KB-V1 cytotox: KB-V1 MDR subline cytotoxicity | 3.4% of 400,000 active | Potency, µM (highest dose often 46.1 µM), actives largely listed as cytotoxic | AID 1347076 | KB-V1 MDR cells viability, CellTiter-Glo, 72 h; further: on the % scale 0 is the no-effect control and ±100 the full control effect; nearly all actives have a fitted effect of over 60% in size
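Cytotoxicity toward P-gp-expressing KB-V1 cells was determined as loss of CellTiter-Glo luminescence after 72 h at 37 degrees C. Compounds were tested in quantitative HTS format across a concentration range, with curves fitted to normalized data.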
SW480 rerep: induces DNA re-replication in SW480 colon adenocarcinoma cells; AID 624297; Potency, µM (doses to about 46.1 µM), for the others: top-dose re-replication activation, actives largely listed as activators; SW480 DNA re-replication, Hoechst DNA content imaging, 48 h; 1.8% of 340,000 active; further: % of control where 0% means no effect; nearly all actives have a fitted effect of over 55% in size
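Treated cells incubate 48 hr (37 C, 5% CO2), are stained 40 min with Hoechst, and nuclear fluorescence is enumerated; a rise in nuclei with high DNA signal marks re-replication.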
Active calls of the source: *; i = inactive; ? = inconclusive; nt = no result given; [ ] = dose if it differs, or a comment. Only some compounds are listed: those with a hit (about 6.7% of all), similar ones and a draw of the others. Unless noted, the call rests on the fitted dose curve; in most records, active means well fitted curve in the direction sought with a large enough effect; inconclusive means small, poorly fitted or top-dose-only effect, or another doubt; inactive means no such curve, though single readings can be large; an effect the other way counts as inactive or inconclusive. Potency means the concentration at half of the fitted maximal effect.

SMILES	PINK1 modulator	MCF10A rerep	KB-3-1 cytotox	KB-V1 cytotox	SW480 rerep
CC(C)[C@H](NC(=O)c1ccc(Br)cc1)C(=O)NC1CCCCC1	14%	-6%	i	i	-12%
COc1ccc2nccc(C(N)=O)c2c1	-1%	-4%	i	i	0%
Cc1ccccc1C(=O)N1CCC(n2nccc2NC(=O)CCOc2ccccc2)CC1	-1%	14%	nt	nt	16%
Cc1cccc(NC(=O)c2ccccc2O)c1C	nt	-1%	i	16µM*	-18%
Cc1ccccc1N=C1NC(=O)/C(=C/c2cccn2C)S1	4%	?	?	7.3µM*	?
COC(=O)c1c(NC(=O)CCCOc2cccc(C)c2)sc2c1C(C(=O)OC)CC2 (configuration not stated)	0%	nt	nt	nt	nt
Cc1ccc2c(=O)n3c(nc2c1)C(Cc1ccc(O)cc1)NC(=O)c1cc2ccccc2cc1-3 (configuration not stated)	9%	nt	16µM*	?	nt
COc1ccccc1-c1noc(-c2ccc(N3CCN(c4ccccc4)CC3)c([N+](=O)[O-])c2)n1	0%	nt	i	i	nt
COc1ccc(-c2cn3c(C)c(C(=O)NCCN4CCOCC4)sc3n2)cc1	-1%	-6%	i	12µM*	-7%
CCC(CC)C1C(C#N)=C(N)Oc2n[nH]c(C)c21 (configuration not stated)	4%[38.3 µM]	?	i	i	21µM*
COc1ccc(CCNC(=O)C(=O)NCC(c2cccs2)S(=O)(=O)c2ccc(F)cc2)cc1 (configuration not stated)	1%	nt	?	?	nt
CCOc1ccc(NC(=O)CC2S/C(=N/N=C3CCCCCC3)NC2=O)cc1 (configuration not stated)	0%	-30%	i	i	-9%
Cc1ccc(F)cc1C(=O)N1CCCC(c2cc(C(=O)Nc3ccccc3Cl)no2)C1 (configuration not stated)	1%	nt	i	i	nt
CCOC(=O)c1cc(C#N)c(Oc2ccc(F)cc2)nc1-c1ccccc1	2%	13%	i	9.2µM*	-4%
CC1(C)CC(=O)C(N=Nc2ccc(F)cc2)=C(O)C1	1%	4%	i	i	4%
Nc1cccc(-c2nc3cc(S(=O)(=O)c4ccc5oc(-c6cccc(N)c6)nc5c4)ccc3o2)c1	10%	?	?	?	6.5µM*
COc1ccc(Cl)cc1NC(=O)C1CCN(S(=O)(=O)c2ccc(F)cc2)CC1	-1%	nt	i	?	nt
CCc1ccc(NC(=O)CSc2nc3ncc(Br)cc3[nH]2)cc1	3%	12µM*	i	i	-6%
CN1CCN(C2=Cc3ccc(Cl)cc3Sc3ccc(F)cc32)CC1	5%	?	i	?	4µM*
COc1ccc(-c2c(C)[nH]n3c(=O)c(Cc4ccccc4)c(C)nc23)cc1	1%	22%	?	16µM*	?
CC(C)(C)CC(=O)N1CCN(Cc2ccc3c(c2)OCO3)CC1	0%	-10%	i	i	-6%[9.22 µM]
CCCCCC(=O)OCc1ccc(C2=CC(=O)CC(C)(C)C2=O)cc1	2%	nt	i	i	nt
Cc1ccc(C)c(N=Nc2ccc(O)c3ncccc23)c1	4%	16µM*	i	?	5%
CCNc1nc(N2CCCC2)nc(N2CCCC2)n1	4%	7%	i	i	-6%
COc1cccc(-c2nnc3sc(C4CCCCC4)nn23)c1	-5%	?	?	3.7µM*	6%
SMILES	PINK1 modulator	MCF10A rerep	KB-3-1 cytotox	KB-V1 cytotox	SW480 rerep
Cc1ccc(C)n1-n1cnc2sc3c(c2c1=O)CCC3	nt	-1%	i	i	?
CC(C)CCOc1ccc(CC(=O)NO)cc1	1%	nt	i	i	nt
CCC(C)(C)n1nnnc1CN1CCN(c2nc3cc(OC)ccc3cc2C#N)CC1	1%	?	?	i	11%
Fc1ccc(-n2ncc3c(N4CCN(c5ccccc5F)CC4)ncnc32)cc1	1%	nt	?	i	nt
CCc1ccc(C(=O)CCC(=O)Nc2ccc(OC)c(S(=O)(=O)N3CCCCC3)c2)cc1	-1%	?	nt	nt	8%
CCOC(=O)C1CCN(C(=O)c2ccccc2)C(CC)C1=O (configuration not stated)	-3%	3%	i	21µM*	-5%
Nc1cc2nsnc2cc1Br	12%	?	i	i	18µM*
O=c1[nH]ncc(N/N=C/c2ccccc2)c1Cl	-6%[38.3 µM]	?	i	?	1%
Cc1ccc(S(=O)(=O)c2cc3c(=O)n4ccccc4nc3n(C)c2=N)cc1	4%	?	i	6.5µM*	?
CN(Cc1nc2ccccc2c(=O)[nH]1)C(=O)COc1ccccc1Cc1ccccc1	1%	21µM*	i	i	4%
CC(=O)N1CCc2c(sc(NC(=O)C3CC3)c2-c2nc3ccccc3s2)C1	12%	23µM*	?	i	?
Cc1nc(N2CCC(C)CC2)c2c(C)c(C(=O)Nc3ccc(C)c(F)c3)sc2n1	7%	-1%	i	i	-5%
O=C(Nc1ccc(S(=O)(=O)Nc2ccccc2)cc1)N1CCCC1	0%	nt	i	i	nt
CC1CCc2cc(F)ccc2N1C(=O)CSc1nnc2c(n1)[nH]c1ccc(F)cc12 (configuration not stated)	6%[38.3 µM]	17%	i	21µM*	-3%
Cc1cccc(OCC(=O)Nc2nc3ccc([N+](=O)[O-])cc3s2)c1	nt	-1%	i	i	5%
O=C(Nc1ccc(Cl)c(Cl)c1)c1ccc(Cn2c(=O)[nH]c3ccsc3c2=O)cc1	1%	16µM*	?	i	1%
CCN1c2ccccc2-c2nc(SCC(=O)NCc3ccc(C)cc3)ncc2S1(=O)=O	3%	nt	i	i	nt
Cc1ccccc1OC(C)C(=O)Nc1ccc(S(=O)(=O)N2CCCC2)cc1 (configuration not stated)	1%	?	nt	nt	-3%
Cn1c2c(c(=O)n(C)c1=O)C(C(F)(F)F)(C(F)(F)F)N=C(C1CCCCC1)N2	6%	?	i	?	-2%
O=C(Nc1nc2ccccc2s1)c1cnccn1	nt	3.3µM*	i	i	15µM*
CCCCOC(=O)NC1CCc2cc(OC)c(OC)c(OC)c2-c2ccc(SC)c(=O)cc21 (configuration not stated)	2%	?	0.15µM*	0.29µM*	?
Fc1ccccc1CSc1nnc(-c2cnccn2)n1Cc1ccco1	-4%	-59%	i	18µM*	-93%
COc1ccc(-c2nc3sc(CCNC(=O)c4ccco4)c(C)n3n2)cc1	1%	nt	i	?	nt
Cc1onc(-c2ccccc2Cl)c1C(=O)Nc1cccc(-c2cn3cccnc3n2)c1	4%[38.3 µM]	?	i	16µM*	20%
